We go through 40 molecules from PubChem BioAssay (Tox21).

Results filed as inconclusive are left out. Unmarked numbers belong to inactive results. The source made the active and inactive calls. The call rests on the fitted dose curve; in most records, active means well fitted inhibition curve with a large enough effect in the repeat runs; inconclusive means weak or mixed curves; inactive means flat fitted curve, though single readings scatter.
On the % scale 0 is the no-effect control and ±100 the full control effect; potency means the concentration at half of the fitted maximal effect.

Voltage-gated inwardly rectifying potassium channel KCNH2 (Homo sapiens), sequence (Q12809 whole entry, looked up): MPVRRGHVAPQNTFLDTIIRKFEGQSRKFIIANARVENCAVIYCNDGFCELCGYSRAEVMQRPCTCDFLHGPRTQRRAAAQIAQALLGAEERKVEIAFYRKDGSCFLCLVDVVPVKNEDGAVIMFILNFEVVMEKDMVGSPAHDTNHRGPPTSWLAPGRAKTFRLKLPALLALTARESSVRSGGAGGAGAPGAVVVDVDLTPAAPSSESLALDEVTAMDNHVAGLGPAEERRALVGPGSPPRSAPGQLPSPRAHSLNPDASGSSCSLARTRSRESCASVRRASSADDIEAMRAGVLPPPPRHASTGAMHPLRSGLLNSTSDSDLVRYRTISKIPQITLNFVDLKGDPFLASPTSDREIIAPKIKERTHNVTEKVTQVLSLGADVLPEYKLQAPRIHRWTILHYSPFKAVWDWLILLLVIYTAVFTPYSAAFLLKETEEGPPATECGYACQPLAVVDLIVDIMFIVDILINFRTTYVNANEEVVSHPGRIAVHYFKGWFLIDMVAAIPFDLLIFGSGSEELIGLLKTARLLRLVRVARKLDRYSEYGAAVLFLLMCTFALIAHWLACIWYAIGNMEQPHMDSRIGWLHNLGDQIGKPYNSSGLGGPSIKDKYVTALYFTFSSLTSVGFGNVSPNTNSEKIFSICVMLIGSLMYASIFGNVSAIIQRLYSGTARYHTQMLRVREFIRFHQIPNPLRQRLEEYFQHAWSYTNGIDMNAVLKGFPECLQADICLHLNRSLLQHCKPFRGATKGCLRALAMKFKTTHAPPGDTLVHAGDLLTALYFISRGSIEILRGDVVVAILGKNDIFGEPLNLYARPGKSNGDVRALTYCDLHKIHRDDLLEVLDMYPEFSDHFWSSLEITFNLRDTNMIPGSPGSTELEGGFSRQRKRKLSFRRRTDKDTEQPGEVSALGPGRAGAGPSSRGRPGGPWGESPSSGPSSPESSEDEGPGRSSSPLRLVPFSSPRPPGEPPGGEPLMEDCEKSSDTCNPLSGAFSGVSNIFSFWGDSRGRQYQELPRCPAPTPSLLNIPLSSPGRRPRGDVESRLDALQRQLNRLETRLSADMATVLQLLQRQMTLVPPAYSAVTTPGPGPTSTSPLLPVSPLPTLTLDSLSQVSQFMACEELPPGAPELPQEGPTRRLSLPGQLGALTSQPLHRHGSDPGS

The target of the assay is Voltage-gated inwardly rectifying potassium channel KCNH2 (Homo sapiens) (UniProt Q12809). In words: Human Ether-a-go-go-Related Gene (hERG) channel small molecule antagonists: fluorescence cell-based qHTS assay (AID 1671200). Further: nearly all actives have a fitted effect of over 50% in size. The note with it: hERG-U2OS cells, FluxOR thallium flux fluorescence; series mostly up to 76.8 µM; activity change, negative = inhibition: at the top concentration. An excerpt:
National Center for Advancing Translational Sciences [NCATS]
U.S. Environmental Protection Agency [EPA]
National Institutes of Environmental Health Sciences [NIEHS]
National Toxicology Program [NTP]
U.S. Food and Drug Administration [FDA]
Mutations in the hERG channel cause Long QT (LQT) syndrome. LQT syndrome is a cardiac disorder which can cause ventricle arrhythmia and sudden death. Additionally, compounds which block the hERG channel can cause acquired LQT syndrome. Several FDA approved drugs have been removed from the market due to their hERG blocking activity. A cell-based hERG channel inhibition assay can be used to screen chemical compounds that inhibit hERG channel. This assay measures hERG channel activity using thallium ions as surrogate ions to measure potassium into the cells.
Tox21 Assay Protocol Summary:
hERG-U2OS cells were resuspended in culture medium and dispensed into 1536-well, black wall/clear-bottom plates at 1000cells/well/3uL using a Multidrop Combi dispenser (Thermo Fisher, Waltham, MA). After plates were incubated at 37 C overnight, 3 uL of Loading Buffer provided by FluxOR II Potassium Ion Channel Assay kit (Thermo, Carlsbad, CA) was added to each well. The assay plates were then incubated at room temperature in the dark for 1h. […] After the assay plates were incubated at room temperature for 10 min, 1 uL of Stimulus Buffer provided by FluxOR II Potassium Ion Channel Assay kit was added into each well and fluorescence intensity (480nm excitation/540nm emission) was continuously measured for 2 min at 1 second intervals using a Functional Drug Screening System (FDSS) 7000EX kinetic plate reader (Hamamatsu, Japan).
As to `CC(C)C(=O)OCCOc1ccccc1`, the “activity change, negative = inhibition” value is 0.613%.
The same measure, in the same setting: the result for `O=C(O)c1cccc(Oc2ccccc2)c1` reads -0.946%; that for `O=C(O)/C=C/c1ccc(O)c(O)c1`, -5.72%.
On the same count and under the same terms, the result for `CC(=O)C(C)=O` reads 6.05%.
As for `CCCCCc1ccco1`, the “activity change, negative = inhibition” value is -16.9% [at 35.3 µM].
As to `CNCc1ccc(NC(=O)c2c[nH]c3c2C(=O)CCC3)cc1`, the “activity change, negative = inhibition” value was 1.09%.
Same read-out and setting: with `Nc1ccc(F)cc1` the figure was 5.64%.
Regarding `Cc1ccc2nc(N)[nH]c(=O)c2c1Sc1ccncc1`, the “activity change, negative = inhibition” value is 3.27% [at 35.3 µM].
As to `COC(OC)OC`, the “activity change, negative = inhibition” value is -0.295%.
`NC(=O)CCCCC(N)=O`: the “activity change, negative = inhibition” value was -6.11%.
On the same count and under the same terms, with `O=S(=O)(O)CO` the figure was -0.529%.
Turning to `CCCCCCC(CO)CCCC` (stereo not given), the “activity change, negative = inhibition” value is 1.09%.
Still for that read-out and setting: the result for `CCCCCCCCCCCC(=O)OCC(O)CO` (stereo not given) reads -5.93%.
In the case of `CCCCCCCCCCCCCCCC(=O)OCC`, the “activity change, negative = inhibition” value is 1.78%.
Turning to `CC1=C2[C@@H]([C@H](C)CC[C@H]2/C=C(\C)C(=O)O)[C@H](O)C1`, the “activity change, negative = inhibition” value is 0.0622%.
For `COc1cc(OC)c2ccc(=O)oc2c1`, the “activity change, negative = inhibition” value was -0.0263%.
For `CCC(C)(C)C(=O)O`, the “activity change, negative = inhibition” value is 0.857%.
`COc1ccc(C)cc1`: the “activity change, negative = inhibition” value was 0.083%.
The same measure, in the same setting: the result for `Nc1ccc(S(=O)(=O)NCc2ccccc2)cc1` reads 6.5% [at 35.3 µM]; that for `CCCCOC(=O)CCCCC(=O)OCCCC`, -7.24%.
Regarding `COc1cc(C(C)=O)ccc1OCCCN1CCC(c2noc3cc(F)ccc23)CC1`, the Potency was 1.07 µM (active).
Regarding `CCc1ccc(C)cc1`, the “activity change, negative = inhibition” value was 0.0213%.
Regarding `COc1cc(S(=O)(=O)Nc2ccccc2)c(OC)cc1N`, the “activity change, negative = inhibition” value was 2.15%.
The same measure, in the same setting: the result for `C=CC(=O)NC(C)C` reads 0.758%; that for `C=CC(=O)O`, 0.705% [at 35.3 µM].
With `c1ccc2sc(SSc3nc4ccccc4s3)nc2c1`, the activity change, negative = inhibition is 5.4% [at 15.8 µM].
In the case of `O=C(O)CCC(=O)OC[C@@H](NC(=O)C(Cl)Cl)[C@H](O)c1ccc([N+](=O)[O-])cc1`, the “activity change, negative = inhibition” value is -0.822% [at 35.3 µM].
The same measure, in the same setting: with `O=C(O)CCC(=O)c1ccc(-c2ccccc2)cc1` the figure was 0.503% [at 35.3 µM].
The same measure, in the same setting: the result for `O=P(O)(O)Oc1ccccc1` reads 0.329%; that for `CC(C)c1ccc(C(=O)N=C(N)N)cc1S(C)(=O)=O`, 1.2% [at 35.3 µM]; that for `Cc1ccc(NC(=O)N(C)C)cc1NC(=O)N(C)C`, 0.0979%.
Still for that read-out and setting: the result for `BrC(Br)C(Br)Br` reads 2.47%; that for `Cc1cccc(C)c1NC(=O)c1cc(S(N)(=O)=O)c(Cl)cc1O`, 0.915% [at 35.3 µM].
For the molecule `Nc1ccc(N=Nc2ccc(N)cc2)cc1`, the “activity change, negative = inhibition” value is 1.14% [at 35.3 µM].
Consider `O=C(c1ccccc1)c1ccc(O)cc1`, for which the “activity change, negative = inhibition” value is -5.1%.
Same read-out and setting: with `c1ccc(CNc2ncnc3c2ncn3C2CCCCO2)cc1` (stereo not given) the figure was 2.58%.
On the same count and under the same terms, the result for `C=C(C)c1ccccc1` reads 3.21%.
As for `O=C(O)CCS`, the “activity change, negative = inhibition” value is 1.28%.
As for `Cc1ccc(Cl)cc1N`, the “activity change, negative = inhibition” value was 3.7%.
As to `CC(C)(C)C1(CCc2ccc(Cl)cc2)CO1` (stereo not given), the Potency is 24.5 µM (active).
